SW480 rereplic = inducers of DNA re-replication in SW480 colon cancer cells; Potency, µM (top dose mostly 46.1 µM), for the others: at the highest dose re-replication activation, usual class: activators; hit rate 1.8% among 340,000; SW480 DNA re-replication, Hoechst DNA content imaging, 48 h; also: potency is read from the fitted curve at half-maximal effect; % of control where 0% means no effect; nearly all actives have a fitted effect of over 55% in size
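Image-based read-out: total Hoechst fluorescence of nuclei (405 nm excitation, 500-530 nm emission), with hits raising the fraction of high-intensity nuclei. SW480 colon cells incubated 48 hr with compounds at 37 C.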
KB-V1 cytotox = KB-V1 MDR subline cytotoxicity. KB-V1 MDR cells viability, CellTiter-Glo, 72 h. hit rate 3.4% among 400,000. Potency, µM (top dose mostly 46.1 µM), hits mostly cytotoxic. AID 1347076; also: potency is read from the fitted curve at half-maximal effect; % is scaled to controls: 0 for no effect and ±100 for the full control effect; nearly all actives have a fitted effect of over 60% in size
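KB-V1, DMEM (no phenol red) + 10% FBS; cpd pin-transferred, titration series; 72 h, 37 degrees C; CellTiter-Glo, luminescence. Data normalized, curve-fit.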
KCNH2 WT inh = blocks the wildtype human KCNH2 potassium channel | Q12809 | U2OS, BacMam KCNH2, thallium flux FluxOr; active compounds read low | activity change, % at 1.84 µM | hit rate 0.37% among 340,000 | AID 720551;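 active = maximum activity change below -70%; inconclusive = maximum activity change between -70% and -50%; inactive = maximum activity change above -50%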; also: % is scaled to controls: 0 for no effect and ±100 for the full control effect
Target sequence (Q12809 whole entry, looked up): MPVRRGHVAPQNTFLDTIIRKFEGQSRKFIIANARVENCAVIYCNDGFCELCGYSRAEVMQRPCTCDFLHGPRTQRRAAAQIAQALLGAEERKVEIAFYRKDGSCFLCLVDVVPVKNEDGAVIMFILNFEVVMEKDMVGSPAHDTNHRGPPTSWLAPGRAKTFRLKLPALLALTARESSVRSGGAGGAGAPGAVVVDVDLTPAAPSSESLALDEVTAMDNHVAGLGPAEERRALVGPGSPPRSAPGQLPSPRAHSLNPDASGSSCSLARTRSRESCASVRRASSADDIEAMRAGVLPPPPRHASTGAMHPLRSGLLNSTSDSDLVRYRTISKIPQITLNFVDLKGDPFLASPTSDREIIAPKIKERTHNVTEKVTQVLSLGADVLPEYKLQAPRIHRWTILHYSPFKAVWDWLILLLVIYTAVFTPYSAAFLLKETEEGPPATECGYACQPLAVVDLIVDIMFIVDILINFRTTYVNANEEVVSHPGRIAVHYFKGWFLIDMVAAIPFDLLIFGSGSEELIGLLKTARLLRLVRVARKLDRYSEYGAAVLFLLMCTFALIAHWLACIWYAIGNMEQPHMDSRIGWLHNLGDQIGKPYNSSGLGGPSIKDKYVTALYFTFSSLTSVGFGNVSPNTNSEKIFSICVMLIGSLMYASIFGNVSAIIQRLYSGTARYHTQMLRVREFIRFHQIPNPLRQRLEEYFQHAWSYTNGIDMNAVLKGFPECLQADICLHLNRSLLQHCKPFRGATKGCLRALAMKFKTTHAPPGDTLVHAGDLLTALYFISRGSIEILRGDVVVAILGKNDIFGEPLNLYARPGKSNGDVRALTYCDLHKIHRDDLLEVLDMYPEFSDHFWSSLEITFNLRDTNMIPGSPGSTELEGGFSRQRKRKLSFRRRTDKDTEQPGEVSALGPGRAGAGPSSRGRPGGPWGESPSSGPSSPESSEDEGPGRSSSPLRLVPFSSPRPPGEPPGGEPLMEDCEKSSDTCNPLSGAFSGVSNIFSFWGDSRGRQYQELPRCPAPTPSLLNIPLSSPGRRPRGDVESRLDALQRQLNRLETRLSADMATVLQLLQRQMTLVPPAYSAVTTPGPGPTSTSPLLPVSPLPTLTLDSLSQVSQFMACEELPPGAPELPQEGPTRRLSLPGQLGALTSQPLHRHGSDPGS
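U2OS cells were transduced with wild-type KCNH2 virus (2.03 x 10^8 / mL) for 4 h at room temperature, then cultured overnight at 37 C. Thallium flux was read with FluxOr dye. Rate constants were normalized to DMSO controls.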
KB-3-1 cytotox = kills parental KB-3-1 adenocarcinoma cells; hit rate 1.4% among 400,000; KB-3-1 viability, CellTiter-Glo ATP luminescence, 72 h; Potency, µM (highest dose often 46.1 µM), actives largely listed as cytotoxic; AID 1347075; also: potency is read from the fitted curve at half-maximal effect; % is scaled to controls: 0 for no effect and ±100 for the full control effect; nearly all actives have a fitted effect of over 60% in size
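Viability of parental KB-3-1 cells, measured by CellTiter-Glo luminescence, followed a 72 h incubation at 37 °C with pinned compounds in phenol-red-free DMEM containing 10% FBS.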
KCNH2 3.1 block = blocks the human KCNH2 3.1 channel isoform; U2OS KCNH2 3.1, thallium flux FluxOr; active compounds read low; hit rate 0.95% among 340,000; AID 720553; activity change, % (tested at about 1.8 µM);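 active = maximum activity change below -70%; inconclusive = maximum activity change from -70% to -50%; inactive = maximum activity change above -50%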;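 also: thallium influx rate constant from kinetic fluorescence after stimulation buffer; % is scaled to controls: 0 for no effect and ±100 for the full control effect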
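Thallium flux read-out: FluxOr dye with Red40 quencher in HBSS/HEPES, 45 min at RT. Rate constants from kinetic reads were normalized to positive and negative DMSO controls. Cells: U2OS virally expressing the 3.1 isoform.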
MCF10A rerep = DNA re-replication induction in MCF 10a cells. hit rate 2.9% among 350,000. AID 624296. Potency, µM (series often up to 46.1 µM), inactives show at the highest dose activity, positive = re-replication, most hits filed as activators. MCF 10A DNA re-replication, Hoechst nuclear intensity, 48 h; also: potency is read from the fitted curve at half-maximal effect; % of control where 0% means no effect; nearly all actives have a fitted effect of over 50% in size
The depositor's hits bear a star; i = inactive; u = inconclusive; x = not tested or not shown; ! = not active in a repeat; [ ] = another dose, or the depositor's remark. The list is not random: actives were taken first. Their share in the collection is about 7.6%. Unless noted, calls follow the shape of the dose curve; as a rule, active = well fitted curve in the direction sought with a large enough effect; inconclusive = small, poorly fitted or top-dose-only effect, or another doubt; inactive = no such curve, though single readings can be large; an effect the other way counts as inactive or inconclusive.

SMILES	SW480 rereplic	KB-V1 cytotox	KCNH2 WT inh	KB-3-1 cytotox	KCNH2 3.1 block	MCF10A rerep
CCOc1ccc(/C=C2\C(=O)c3ccccc3OC2c2ccccc2)cc1 (centres undefined)	u	16.4µM*	10.7	u	-12.2	5.17µM*
O=c1c2ccccc2sn1-c1ccc(S(=O)(=O)N2CCCCC2)cc1	1.1%	u	-7.4	i	-12.6	-5.9%
O=C(CC(=O)c1ccncc1)c1ccccc1	-6.5%	18.4µM*	-8.0	i	1.1	-2.7%
CCOc1ccccc1N1CCN(C(=O)c2ccc(Cl)c(S(=O)(=O)N3CCCCC3)c2)CC1	-5.3%	7.31µM*	-1.7	i	15.3	u
Cc1cc2nc(N)sc2cc1[N+](=O)[O-]	-27.7%	i	88.1	i	-2.1	-5.2%
Cc1ccc(NS(=O)(=O)c2cccc(C(=O)N3CCCCC3)c2)cc1	-1.2%	11.6µM*	14.0	i	x	22.9%
Fc1ccccc1/C=N/NC(=S)Nc1ccc(Cl)cc1Cl	3.26µM*	1.46µM*	-19.7	8.2µM*	-1.4	u
Cc1ccnc2c1ccc1ccccc12	-10.6%	i	8.0	i	16.2	5.5%
O=C(COc1cccc(Oc2ccccc2)c1)Nc1ccc(SC(F)F)cc1	7.31µM*	i	-1.7	i	-3.1	0.731µM*
COc1ccccc1N1CCN(C(c2ccc(Cl)cc2)c2nnnn2C(C)(C)C)CC1 (centres undefined)	16.3%	18.4µM*	4.0	u	6.9	-12.6%
CCN(CC)C(=O)[C@H]1C[C@H](CC(=O)NCC23CC4CC(CC(C4)C2)C3)C(=O)N2CCc3c([nH]c4ccc(Cl)cc34)[C@]12C	14.6µM*	u	-15.6	i	-20.7	3.2%
CN(CCCn1ccc(NC(=O)OCc2ccccc2)nc1=O)CCc1ccccn1	x	i	-4.5	i	-85.3*	x
COc1ccc(O)c(/C=N/n2c(-c3ccco3)csc2=Nc2cccnc2)c1	3.5%	i	0.9	i	0.2	27.3%
CC(C(=O)Nc1ccc(F)c(F)c1F)N(C)CCOc1ccccc1 (centres undefined)	u	i	-7.9	i	-8.6	2.4%
CCCCC(=O)O[C@]1(C(=O)CO)CCC2C3CCC4=CC(=O)CCC4(C)C3C(O)CC21C (some centres undefined)	6.0%	x	x	x	x	4.4%
Nc1nc(C(c2ccccc2)c2ccccc2)cs1	6.8%	i	-4.2	i	2.2	-1.0%
C=CCN=c1scc(-c2ccc3c(c2)NC(=O)CO3)n1/N=C(\C)c1ccccn1	-6.5%	u	2.1	5.17µM*	-95.4*	u
O=C(COc1cccc2cccnc12)Nc1nccs1	u	i	-3.1	i	3.6	-180.0%[0.0737 µM]
Cc1ccc(-n2c(-c3ccccc3)n[nH]c2=S)c(C)c1	u	i	-6.2	i	-5.3	0.651µM*
Cc1ccc(/C=N/NC(=O)Cc2ccc(Cl)cc2)c(O)c1	7.31µM*	7.31µM*	-13.1	u	-12.9	14.5%
CC1(C)OC[C@@H]2O[C@@]3(C(=O)O)OC(C)(C)O[C@@H]3[C@@H]2O1	-0.5%	x	x	x	x	3.3%
CCCCNC(=O)COc1ccccc1[N+](=O)[O-]	-3.4%	u	6.6	i	-10.9	-2.7%
COc1ccc(NC(=O)CN(C)C(=O)Cc2n[nH]c(=O)c3ccccc23)cc1	23.1µM*	i	1.7	i	-5.8	13.8%
COc1ccc(-c2nc(-c3ccccc3)nc(N3CCN(C)CC3)c2C#N)cc1	-16.6%	u	13.6	u	-11.2	10.8%
CC(C)C(NC(=O)c1ccc(Cl)cc1)C(=O)NC1=NCCS1 (centres undefined)	-6.6%	20.6µM*	0.8	i	-13.6	4.2%
SMILES	SW480 rereplic	KB-V1 cytotox	KCNH2 WT inh	KB-3-1 cytotox	KCNH2 3.1 block	MCF10A rerep
Cc1cc(Br)cc(Cl)c1OCC(=O)NC(=O)NCc1ccccc1	6.7%	i	-9.8	i	-24.9	18.4µM*
O=C(Cn1ncn2c(cc3sccc32)c1=O)NC1CCCC1	-5.0%	i	18.3	i	-77.3*	-13.5%
COc1ccc(N(C(C)C(=O)N/N=C/c2ccc(OCC(C)C)cc2)S(C)(=O)=O)cc1 (centres undefined)	4.11µM*	u	1.8	i	-7.4	18.7%
CCc1ccc(C(=O)/C=C/c2cnn(C)c2C)s1	-8.6%	i	1.1	u	-7.1	-1.2%
Cc1ccc(C)c(-n2nnc3ccccc3c2=O)c1	x	u	-0.4	i	-9.5	x
O=C(NNc1ccccc1Br)C(O)(c1cccc(C(F)(F)F)c1)c1cccc(C(F)(F)F)c1	u	18.4µM*	3.5	u	u	u
CCCSc1nnc(Cc2cc(=O)[nH]c(=O)[nH]2)n1-c1cc(C)ccc1C	-6.6%	i	-89.0*	i	10.1	-6.7%
Cc1ccc(OCC(=O)NC(=S)Nc2cccc(NC(=O)c3ccccc3)c2)cc1	2.4%	i	-10.8	i	0.3	14.6µM*
CCCCN(CCCC)CC(O)COc1ccccc1C(=O)Nc1ccccc1 (centres undefined)	3.6%	i	21.6	i	-73.6*	6.1%
COc1ccc(/C=C/C(=O)c2cc(F)ccc2OC(=O)c2ccccc2)cc1OC	1.3µM*	u	-6.2	u	-9.9	u
CCS(=O)(=O)N1Cc2ccccc2CC1C(=O)N1CCN(c2ccccc2)CC1 (centres undefined)	3.0%	10.3µM*	-8.4	i	18.6	11.2%
CC1(C)Oc2ccc3ccc(=O)oc3c2/C(=C/Nc2ccc(O)cc2)C1=O	u	u	5.3	i	13.8	u
COc1ccc(NS(=O)(=O)c2ccc(-c3cnc(C4CC4)o3)cc2)cc1OC	3.3%	u	8.9	2.06µM*	-6.6	u
CCN(CC)c1ccc(/C=N/NC(=O)c2ccc3nc[nH]c3c2)c(O)c1	20.6µM*	i	-3.0	u	-4.1	26.3%
C=CCc1c(C)c(C#N)c2nc3ccccc3n2c1N1CCCCC1	u	i	-5.2	u	-10.4	13.0%
CNC(=O)c1cccc(NC(=O)c2ccccc2OCc2ccccc2)c1	-5.4%	i	-0.2	i	3.5	1.7%
CC(=O)Nc1ccc(C)cc1-c1nc2ccccc2n(CC(=O)c2ccc(Cl)cc2)c1=O	x	i	x	i	x	x
O=c1[nH]c2ccccc2c(=O)c2ccccc12	x	i	-4.8	i	-7.9	x
CNC(=S)N(Cc1cc2cc(C)ccc2n2nnnc12)CC(C)(C)CN(C)C	-24.7%	i	-2.1	i	-1.7	4.6%
CCc1nc2c(OCCOc3ccc(F)cc3)cccn2c1N(C=O)Cc1ccc(OC)cc1	x	18.4µM*	x	i	x	x

Source: PubChem
